Source: PubChem (National Center for Advancing Translational Sciences (NCATS))
FLuc modulator: counter-screen for miR-21 project: firefly luciferase inhibitors or activators. P08659. purified FLuc, Km substrates, luminescence inhibition. Potency, µM (highest dose often 57.5 µM), for the others: at the top dose activity change, negative = inhibition, hits mostly inhibitors. actives 6.9% (n = 360,000). AID 588342;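 note: plate controls were vehicle for no effect and reference inhibitor for full effect; nearly all actives have a fitted effect of over 55% in size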
Target sequence (P08659 whole entry, looked up): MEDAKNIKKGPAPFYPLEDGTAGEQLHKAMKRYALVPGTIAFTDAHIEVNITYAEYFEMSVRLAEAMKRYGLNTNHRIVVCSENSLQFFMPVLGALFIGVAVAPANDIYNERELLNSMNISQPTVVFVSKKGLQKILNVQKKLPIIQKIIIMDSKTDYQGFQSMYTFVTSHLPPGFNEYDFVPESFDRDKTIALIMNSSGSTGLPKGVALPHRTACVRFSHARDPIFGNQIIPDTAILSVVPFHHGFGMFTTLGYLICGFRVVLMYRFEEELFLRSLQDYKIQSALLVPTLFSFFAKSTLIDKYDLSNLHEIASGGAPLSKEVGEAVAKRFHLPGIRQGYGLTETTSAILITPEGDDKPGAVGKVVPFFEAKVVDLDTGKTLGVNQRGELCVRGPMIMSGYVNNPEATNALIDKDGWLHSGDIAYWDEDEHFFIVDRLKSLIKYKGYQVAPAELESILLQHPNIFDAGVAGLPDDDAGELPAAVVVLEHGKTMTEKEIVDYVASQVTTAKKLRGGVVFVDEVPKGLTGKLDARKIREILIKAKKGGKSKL
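Purified P. pyralis luciferase, 10 nM final, with Km-level 10 uM D-luciferin and 10 uM ATP in 50 mM Tris acetate pH 7.5, 10 mM Mg acetate, 0.01% Tween-20, 0.05% BSA; 6-point qHTS titration about 60 µM downward; luminescence read.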
NPC1 promoter act: activators of NPC1 promoter; Huh7 NPC1 promoter luciferase reporter, 24 h; Potency, µM (titrated, usually from 9.22 µM), for the others: at the top dose activation, usual class: activators; actives 2.4% (n = 320,000); note: % of control where 0% means no effect; nearly all actives have a fitted effect of over 60% in size
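Luminescence from an NPC1 promoter-driven luciferase reporter in stably transfected Huh7 cells was measured after 24 h compound treatment at 37 °C, followed by 10 min ambient incubation with luciferase detection reagent.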
SMN2 splice enh: increases expression of the SMN2 splice variant; HEK293 SMN2-luciferase splicing reporter, luminescence, 30-36 h; Potency, µM (titrated, usually from 46.1 µM), for the others: top-dose activity change, positive = activation, usual class: activators; actives 2.8% (n = 210,000); AID 1458; note: % of control where 0% means no effect; nearly all actives have a fitted effect of over 55% in size
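HEK293 cells carry an SMN2 […]–luciferase reporter in which exon 7 inclusion puts luciferase in frame. Cells were plated 10-12 h before compound addition, then incubated 30-36 h at 37C. ONE-Glo luminescence was read; sodium butyrate at 4.5 mM final served as control.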
Rab9 promoter act: activators of Rab9 promoter; Potency, µM (series often up to 9.22 µM), for the others: at the highest dose activation, negative = inhibition, usual class: activators; actives 2.8% (n = 320,000); AID 485297; Huh7 Rab9 promoter-luciferase reporter, luminescence, 24 h; note: % of control where 0% means no effect; nearly all actives have a fitted effect of over 60% in size
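Measured in stably transfected Huh7 cells bearing a Rab9 promoter–luciferase construct: 24 h compound treatment at 37 °C, followed by luminescence detection.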
Luc counter: counter-screen: inhibitors of Kinase-Glo firefly luciferase. Q27757. Kinase-Glo luciferase, ATP luminescence, 8 min. Potency, µM (top dose mostly 38.3 µM), inactives show top-dose activity change, negative = inhibition, hits mostly inhibitors. actives 0.28% (n = 200,000); note: % is set by controls: 0 for no effect and ±100 for the full control effect; nearly all actives have a fitted effect of over 60% in size
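Inhibition of Kinase-Glo luciferase light generation was assessed at 10 uM ATP in pH 7.2 imidazole buffer, with luminescence measured after eight minutes at ambient temperature.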
Active calls of the source: *; ? = inconclusive; . = not tested or not shown; [ ] = dose if it differs, or a comment. A selection: hits, their analogues and other compounds. The true share with any hit is near 7.3%. Calls come from the whole dose curve; as a rule, active = well fitted curve in the direction sought with a large enough effect; inconclusive = small, poorly fitted or top-dose-only effect, or another doubt; inactive = no such curve, though single readings can be large; an effect the other way counts as inactive or inconclusive. Potency is the fitted concentration of half-maximal effect.

SMILES	FLuc modulator	NPC1 promoter act	SMN2 splice enh	Rab9 promoter act	Luc counter
COc1ccc(C2Nc3ccccc3-c3nnc(SC)nc3O2)cc1C (stereo unspecified)	-12%	.	4%	.	.
COc1ccc(/C=N/Nc2ncc(-c3ccccc3)cn2)c(OC)c1	-3%	-3%	-25%	1%	-1%
CCOc1ccc(N=C2NN=C(c3cc(C)n(CC4CCCO4)c3C)CS2)cc1 (stereo unspecified)	13µM*	27%	27%	?	-2%
Nc1c2c(nc3ccc(Br)cc13)N(Cc1ccccc1)CC2	17µM*	0%	-16%	0%	2%
Cc1cc(C(=O)NC2=NCCS2)cs1	8.5µM*	2.5µM*	11µM*	1.6µM*	-3%
O=C(COc1ccccc1)Nc1nccs1	11µM*	1µM*	5µM*	3.5µM*	10µM*
N[C@H](Cc1ccc(O)c(O)c1)C(=O)O	.	.	17%	.	-1%
O=C(c1ccco1)N1CCN(c2nc3c(F)cc(F)cc3s2)CC1	24µM*	.	.	.	.
O=C1c2ccccc2-c2ccc(NC(=O)[C@H]3CCCC[C@@H]3C(=O)O)cc21	.	.	-2%[9.22 µM]	.	0%[7.66 µM]
Cc1ccc(S(=O)(=O)CC(=O)c2ccccc2)cc1	?	22%	-5%	27%	-1%
Cc1ccc(NS(=O)(=O)c2ccc3c(c2)N(C)C(=O)CC(=O)N3C)cc1Cl	-9%	.	.	.	.
COc1ccccc1N1CCN(C(=O)c2cnn(-c3ccc(C)c(C)c3)c2C2CCN(C(=O)OC(C)(C)C)CC2)CC1	-2%	.	.	.	.
COC(=O)c1cc(-c2ccc(NC(C)=O)cc2)nc2ccccc12	12µM*	-1%	-5%	-3%	3%
COc1ccc2cc(-c3cc(C(=O)O)c4ccccc4n3)ccc2c1	0.067µM*	0.11µM*	?	?	7.9µM*
Cc1cc(C(F)(F)F)c(C#N)c(SCC(=O)Nc2nc3cc(Br)ccc3s2)n1	-21%	29%	-58%	3.2µM*	0%
COc1cc(SC)ccc1C(=O)Nc1ccc2c(c1)OCCO2	0.54µM*	?	5.6µM*	0.89µM*	-18%
COC1=C/C(=C/c2c(N)n3nc(-c4ccc(C)cc4)sc3nc2=O)C=CC1=O	15µM*	19%	?	28%	-1%
COc1cc2c(cc1NC(=O)COCC(=O)O)oc1ccccc12	17µM*	-5%	.	-3%	.
OCC(CO)(CBr)CBr	.	.	-9%	.	.
CC(C)(CO)CNC(=O)CCc1nnc(CCCc2ccccc2)o1	-15%	-1%	.	12%	-1%
C=CCOC(=O)N[C@H](/C(C(=O)OC)=C(\C)NCc1ccccc1)c1cccc(OC)c1	.	.	-13%	.	0%
CCOc1ccc(OCCn2nnc3ccccc3c2=O)cc1	13µM*	3.5µM*	16µM*	2.8µM*	-9%
COc1ccc(N2CCN(c3n[nH]c(N)n3)CC2)cc1	0%	-5%	-13%	-8%[1.84 µM]	-4%
COc1cccc2cc(C(C)=O)c(=O)oc12	3%[2.3 µM]	-1%	11%	-1%	0%
COc1ccc(-c2cc3cc(OC)c(OC)cc3c(C)n2)cc1	17µM*	?	.	?	.
SMILES	FLuc modulator	NPC1 promoter act	SMN2 splice enh	Rab9 promoter act	Luc counter
Brc1ccc(/C=N/Nc2nc3ccccc3o2)cc1	1.5µM*	1.6µM*	.	1.1µM*	.
CCOC(=O)c1c(NC(=O)CCCOc2ccccc2C)sc2c1CCC(C)C2 (stereo unspecified)	6%	.	-8%	.	.
C/C(=N\NC(=O)c1cc(C)nc2ccccc12)c1ccco1	3%	-3%	0%	-4%	-2%
O=C(Nc1nnc(C23CC4CC(CC(C4)C2)C3)s1)c1ccco1	2.1µM*	1.8µM*	16%	1.8µM*	-1%
Cc1ccc(OCc2csc(N)n2)cc1	24µM*	?	13µM*	4µM*	-4%
CCSc1nnc(NC(=O)c2csc(C)c2)s1	-17%	2.8µM*	14µM*	2.2µM*	2%
O=[N+]([O-])c1cccc(/C=N/Nc2nc(NCc3ccccc3)nc(N3CCOCC3)n2)c1O	17µM*	-4%	.	-6%	-1%
CCc1ccc(N2Cc3ccccc3C2)cc1	6µM*	2.8µM*	.	3.5µM*	.
CCN(CC)C(=O)c1sc2c(c1C)c(=O)n(-c1ccc(Cl)c(Cl)c1)c(=O)n2CC(=O)Nc1cccc(OC)c1	-4%	.	.	.	.
COc1ccc(Cl)cc1NC(=O)C1CC(c2c(F)cccc2Cl)=NO1 (stereo unspecified)	-2%	-2%	.	-5%	.
COC(=O)c1ccc(/C=C2/SC(=S)N(CCC(=O)NCCCN3CCOCC3)C2=O)cc1	?	-3%	.	-4%	.
O=C(NCC1CCCO1)c1cc(-c2ccncc2)nc2ccccc12 (stereo unspecified)	1%	-2%	.	2%	.
Cc1ccc(/C=c2\sc3nc(-c4cccnc4)nn3c2=O)cc1	4.8µM*	9%	17%	8%	1%
Cc1ccc(NC(=O)c2cc3c(-c4ccccc4)nn(-c4ccccc4)c3s2)cc1	2%	.	-1%	.	.
COc1cccc(C(=O)n2nc(-c3ccco3)nc2NCc2cccs2)c1	-14%	.	21%	.	.
CC(=O)N1c2ccc(N=Cc3cc(Br)cc(Br)c3O)cc2CC1C (stereo unspecified)	9.5µM*	-3%	.	1%	.
Cc1c(C(=O)OC2CCC(C)CC2)[nH]c2c1C(=O)CCC2 (stereo unspecified)	4.3µM*	0.5µM*	2.5µM*	0.45µM*	4%
CCOC(=O)c1[nH]c(C)c(C(=O)NCCc2ccccc2)c1C	-7%	.	.	.	.
CCOC(=O)c1sc(=S)n(-c2ccc(OC)cc2)c1N	0%	-2%	.	-13%	.
CCOC(=O)c1ccc(N=Cc2nc(-c3ccccc3)oc2OC(C)=O)cc1	?	-4%	?	1%	-3%
Clc1ccc(-c2nc3cc(CN4CCCCC4)ccc3o2)cc1	11µM*	1.8µM*	.	2.8µM*	.
Cc1nc(-c2ccc3c(c2)CCC(=O)N3)cs1	17µM*	?	.	?	.
O=C1N/C(=C\c2ccc(O)cc2)C(O)=C1C=NCc1ccccc1	12µM*	-14%	-21%	-7%	-1%
CC1CCc2c(sc3nc(CSc4nnnn4C)[nH]c(=O)c23)C1 (stereo unspecified)	?	4%	.	3%	.
Cc1cc(OCC(=O)Nc2cccc(S(=O)(=O)N3CCCCC3)c2)ccc1Cl	6.7µM*	-2%	.	-2%	.
SMILES	FLuc modulator	NPC1 promoter act	SMN2 splice enh	Rab9 promoter act	Luc counter
CCCC1(C)C(C#N)(C#N)C1(C#N)C#N	.	-35%[46.1 µM]	.	-44%[46.1 µM]	.
COc1ccc(C(=O)NOCc2ccccc2)cc1	1.9µM*	?	.	?	.
CC(C)(C)Cc1nc(-c2ccccn2)no1	?	?	?	?	0%
COc1cccc(NC(=O)Nc2ccc(C)c(Cl)c2)c1	2.7µM*	?	13µM*	2.8µM*	-1%
Cc1cc(=O)c2cc(C(=O)Nc3ccc(C)c(C)c3)ccc2[nH]1	4%	.	.	.	.
Cc1ccnc2nc(C(=O)Nc3ccc4c(c3)OCO4)nn12	11µM*	1.8µM*	11µM*	1.6µM*	13µM*
CC(=O)c1ccc(-c2ccc(C(=O)N3CCC(C(N)=O)CC3)o2)cc1	?	?	.	29%	.
O=C(CSc1nc(-c2ccc(F)cc2)[nH]c1-c1ccccc1)Nc1ccccc1	-6%	.	-11%	.	.
Cc1ccc(OCC(=O)NCc2ccccn2)c(Br)c1	17µM*	?	26%	?	1%
COc1ccc(/C=C/C(=O)c2ccccc2O)cc1	0.27µM*	19%	.	24%	?
